# Hit rate of the full screen: of about 69,000 compounds, about 8,600 (12%) showed an effect of 50% or more. This is one part of a sample in which strong results are shown more often than they occur.
# Test system: Plasmodium berghei
# Experiment: Screen against P. berghei liver stage (PbLuc), transformed with Luciferase, at 10uM
# Format: functional, HepG2
# Conditions: tested at 10 uM
row,SMILES,INHIBITION
1,Cc1occc1C(=O)N1C[C@@H]2CCCO[C@@H]2[C@H](NC(=O)CC2CC2)C1,62.9%
2,COCC(=O)NCCn1nc(-c2cc(C)oc2C)ccc1=O,-0.275%
3,CC(C)c1nc(CN(C)C(=O)c2ccc3c(c2)OCO3)cs1,-40.4%
4,O=C(NCc1ccc(Cl)cc1)C1=NOC2(CCNC2)C1 (stereo unspecified),1.71%
5,Cc1cccc(CN2C(=O)C[C@H]3[C@@H]2CCN3CC2CC2)n1,-14.3%
6,O=C(CN1CCC(c2ccnn2CCO)CC1)NCC1CC1,33.3%
7,CC(C)N1CCCC2(CCN(Cc3nncn3C(C)C)C2)C1=O (stereo unspecified),-27.4%
8,Cc1cc(C(F)F)nn1C(C)C(=O)NCc1ncc[nH]1 (stereo unspecified),-1.21%
9,CCSCCC(=O)N1CCc2[nH]nc(COc3ccccc3)c2C1,10.9%
10,CC(O)(CNC(=O)NCCc1ccc2c(c1)CCO2)c1ccsc1 (stereo unspecified),30.8%
11,COCCN1CCn2cc(CNC(=O)c3cnn(C)c3)nc2C1,16.8%
12,Cc1cnc(C)c(N2CCC(C(=O)O)(n3ccc(C(C)(C)C)n3)CC2)n1,3.84%
13,CCn1c(Cn2cncn2)nnc1C1CCN(CCN)CC1,43.8%
14,O=C(CCCSc1ccc(NC(=O)C2CC2)nn1)NCC1CCCO1 (stereo unspecified),34.6%
15,CCc1nc(CNc2nc3c(s2)c(C)nn3C)cs1,63.1%
16,Cc1cc(CN(C)C(=O)c2cccc(N3CCCS3(=O)=O)c2)no1,42%
17,COc1cc2c(cc1CNC(=O)Cc1ccc(C)nc1)OC(C)C2 (stereo unspecified),-25.3%
18,Cc1noc(C)c1CN1C[C@@H]2C[C@@H](C)O[C@@H]2C1,-10.2%
19,O=C(CSCCN1CCOCC1)N1CCCCCC1,44.1%
20,Cc1cnn(CC2CCCN2C(=O)c2cccnc2-n2cncn2)c1 (stereo unspecified),31.9%
21,Cc1cccc(CN2CCc3c(nc(N4CCCCC4C)[nH]c3=O)C2)n1 (stereo unspecified),18.2%
22,Cc1cc(C)cc(NCCC(=O)NCc2cccnc2N(C)C)c1,23.7%

row,SMILES,INHIBITION
1,Cn1cc(CN2CCCC3(COCCN(Cc4c[nH]nn4)C3)C2)cn1 (stereo unspecified),-6.23%
2,Cn1nc(C(C)(C)C)cc1NC(=O)Cn1ccccc1=O,54.3%
3,Cc1nsc(C(=O)NCCCc2ccccc2)n1,58.1%
4,Cn1cc(CN2CCCN(C(=O)c3cn4ccccc4n3)CC2)cn1,56.6%
5,Cc1ccnc(NCc2cccc(OCCN3CCOCC3)c2)n1,-21.1%
6,Cc1ccc(N2CC[C@H]3O[C@@H](C(=O)N4CCCO4)CC[C@H]32)nn1,92.1%
7,c1c[nH]c(CN2CCCC(Cc3ccc(NC4CCCC4)nn3)C2)n1 (stereo unspecified),-3.02%
8,Cc1cc(-c2cnn(CCNC(=O)Cc3ccccn3)c2C2CC2)on1,60.4%
9,Cc1c(C(=O)N2CCC(c3nc(C)n4ccsc34)CC2)cnn1C,42.6%
10,CC(C)c1cc(C(=O)N2CCN(CC3CC3)[C@@H]3CS(=O)(=O)C[C@@H]32)on1,42.1%
11,Cn1ncc2c(=O)[nH]c(CN3CCCC3CC(C)(C)C)nc21 (stereo unspecified),19.6%
12,Cc1nc(-c2cccnc2)ncc1C(=O)N1CCC(C(C)N(C)C)CC1 (stereo unspecified),70.4%
13,Cc1noc(C)c1CN(C)Cc1csc(-c2ccc(C(C)C)cc2)n1,91.1%
14,COc1cccn(CC(=O)N2CCCC3(CCCO3)CC2)c1=O (stereo unspecified),-2.61%
15,OC1CCN(c2ccnc(NCCN3CCc4ccccc4C3)n2)C1 (stereo unspecified),8.38%
16,Cc1n[nH]c(C)c1-c1nccnc1CC1CCCN(C)C1 (stereo unspecified),23.2%
17,Cc1cccnc1NCCNC(=O)c1cnc(-c2ccccn2)nc1O,92.1%
18,Cc1cc(C(=O)NCC(Cc2cccc(F)c2)N2CCCCC2=O)no1 (stereo unspecified),34.9%
19,Cc1ccc(S(N)(=O)=O)cc1C(=O)NC1CCN(C2CC2)CC1,-10.9%
20,c1ccc(-n2nc(CNC3CCc4ncnn4C3)c3c2CCC3)cc1 (stereo unspecified),33.25%
21,CNC(=O)COc1ccc(CNc2cncc(-n3cccn3)n2)cc1,23.4%
22,Cc1ccc(CN2CC[C@@H]3OCCN(S(C)(=O)=O)[C@H]3CC2)s1,34.5%

row,SMILES,INHIBITION
1,COc1ccc(-c2ccnc(N)c2)c(C)c1,29.1%
2,O=C(c1cnccn1)N1CCO[C@H]2[C@H](OCc3cccnc3)CC[C@@H]21,7.31%
3,NCc1cnn(-c2ccccc2C(=O)NCc2ccccn2)c1,53.2%
4,Cc1ccsc1C(CNC(=O)c1cc(=O)c2ccccc2[nH]1)N(C)C (stereo unspecified),-38.6%
5,CCc1ncc2c(n1)CN(CC(=O)Nc1cccnc1)CC2,19.4%
6,CCc1nc(C(=O)N2CCCC2)nn1-c1c(Cl)cccc1Cl,48.4%
7,CCN1CCC2(CC1)OCCN2C(=O)c1cc(Cl)c(OC)c(Cl)c1,59.5%
8,COc1ccc(CNC(=O)CCN2C[C@@H](C)[C@](O)(C3CC3)C2)cc1,25.4%
9,CN1CCN(C2CCN(CCOc3ccc(F)cc3)CC2)C1=O,25.6%
10,O=C(NCCc1nnc2n1CCC2)NCC1(c2ccc(F)cc2)CC1,9.63%
11,COc1cc2c(cc1CNC(=O)C(C)n1ccnc1C(C)C)CCC2 (stereo unspecified),26.5%
12,Cc1nnn2c1COCC(CNCc1nccs1)C2 (stereo unspecified),-27.6%
13,O=C(c1ccccn1)N1C[C@H]2CC[C@@H](C1)N(C(=O)Cc1cccs1)C2,4.13%
14,COC1CC2(CCN(Cc3nccn3C)CC2)C1,-43.1%
15,COCCN1C(=O)C[C@H]2[C@H]1CCN2Cc1cccc(C#N)c1,33.5%
16,CC(C)(C)c1cc(NC(=O)CN2CCCC2Cn2cccn2)on1 (stereo unspecified),53%
17,CS(=O)(=O)NCCC(=O)Nc1ccccc1N1CCc2ccccc21,40.5%
18,Cc1ccc(-c2nnc(SCC(=O)O)n2-c2ccccc2)cc1,5.11%
19,COc1ccc(CC(=O)N2CCCCC2Cn2cccn2)cc1 (stereo unspecified),-8.11%
20,CNC(=O)C1(c2cnccn2)CCCN1C(=O)c1ccc(OC)cc1 (stereo unspecified),20.8%
21,Cc1cc(C)n(C2CCCN(C(=O)Cc3cn4ccsc4n3)C2)n1 (stereo unspecified),-15.52%
22,CC(=O)N1CCN(Cc2nnc(C(C)(C)C)o2)CC1,-33.2%

# — ChEMBL document CHEMBL4513216, “Probing the Open Global Health Chemical Diversity Library for Multistage-Active Starting Points for Next-Generation Antimalarials” (ACS Infect Dis, 2020)
